Results reported in PubChem BioAssay AID623911 (Vanderbilt High Throughput Screening Facility, 2012).
Screen size: about 2,100 compounds; about 770 (37%) were called active.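 The calls were made as follows: active = by-eye trace score of 1 for enhancers or -1 for inhibitors, so actives lie on both sides (some results past the limit were not filed as active); inactive = score 0, or 3 fluorescent, or 4 baseline rise.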 The list shows a part of the results.

biological target: G protein-activated inward rectifier potassium channel 2 (Homo sapiens) + G protein-activated inward rectifier potassium channel 1 (Homo sapiens) (UniProt P48051+P48549); test: GIRK1/2 thallium flux modulators, retest, confirmation, cell-based, HEK293 rmGlu8/hGIRK1/2, FluoZin-2 (AID 623911); conditions: HEK293 rmGlu8/hGIRK1/2, thallium flux FluoZin-2; actives lie on both sides; glutamate co-added at its EC20 level
Sequence (P48051 whole entry, looked up): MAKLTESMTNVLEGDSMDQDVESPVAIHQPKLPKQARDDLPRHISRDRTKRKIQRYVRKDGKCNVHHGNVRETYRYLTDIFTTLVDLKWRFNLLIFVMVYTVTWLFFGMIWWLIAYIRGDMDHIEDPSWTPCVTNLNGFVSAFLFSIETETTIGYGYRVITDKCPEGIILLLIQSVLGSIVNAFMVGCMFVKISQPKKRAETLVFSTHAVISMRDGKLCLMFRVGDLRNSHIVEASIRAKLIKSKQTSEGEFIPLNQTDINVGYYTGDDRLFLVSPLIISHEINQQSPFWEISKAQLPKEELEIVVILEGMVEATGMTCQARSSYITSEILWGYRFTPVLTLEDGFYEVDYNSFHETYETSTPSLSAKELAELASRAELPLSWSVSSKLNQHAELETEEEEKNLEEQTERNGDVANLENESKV
Sequence (P48549 whole entry, looked up): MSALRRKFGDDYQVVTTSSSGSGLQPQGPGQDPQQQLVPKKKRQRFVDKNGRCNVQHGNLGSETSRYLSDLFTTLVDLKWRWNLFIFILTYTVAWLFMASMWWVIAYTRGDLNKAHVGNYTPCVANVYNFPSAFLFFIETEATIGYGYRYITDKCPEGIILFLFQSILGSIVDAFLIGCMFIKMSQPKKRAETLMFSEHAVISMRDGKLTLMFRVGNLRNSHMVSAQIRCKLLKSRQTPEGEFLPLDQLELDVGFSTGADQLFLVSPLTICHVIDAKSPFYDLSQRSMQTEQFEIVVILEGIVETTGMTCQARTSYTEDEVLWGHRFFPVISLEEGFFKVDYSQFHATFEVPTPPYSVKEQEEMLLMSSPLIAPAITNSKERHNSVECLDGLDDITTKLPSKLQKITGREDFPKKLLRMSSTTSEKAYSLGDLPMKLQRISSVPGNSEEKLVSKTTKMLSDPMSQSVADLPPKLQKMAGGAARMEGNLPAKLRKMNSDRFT

Manual score, inactive:
O=c1oc(-c2ccc(Br)o2)nc2ccccc12 0, COc1ccc(Cl)cc1C(=O)CSc1nnnn1C1CCCC1 0, CCCCOC(=O)c1ccc(NC(=S)NC(=O)c2c(Br)c(C)nn2C)cc1 0, Fc1ccc(/C=N/NC(=S)Nc2ccc(Cl)cc2)cc1F 0, CCC(Sc1ccc2nnc(-c3ccc(F)cc3)n2n1)C(=O)OC (configuration not stated) 0, C/C(=N/NC(=S)Nc1ccccc1)c1ccc2c(c1)OCO2 0, Cc1ccc(C(=O)N/N=C/C2=Cc3ccccc3OC2C)cc1 (configuration not stated) 0, Cn1cccc1CNC1CCCC1 0, Cc1ccc(-n2[nH]c(C)c(/C=N/c3ccccn3)c2=O)cc1 0, CC(C)Oc1cccc(C(=O)NC(=S)Nc2ccccc2)c1 0, N#Cc1nc(Cc2ccccc2)oc1NCCc1ccccc1 -0.5, COc1ccc(Nc2nc(C)cc(C)c2C#N)cc1OC 0, COc1ccccc1C(=O)NC(=S)NNC(=O)c1sc2ccccc2c1Cl 0, Cc1cc(NC(=O)c2ccccc2Oc2ccccc2)no1 0, O=C(NCCSc1c[nH]c2ccccc12)c1ccco1 0, Cc1ccc(-n2[nH]c(C)c(C=Nc3cc(C)ccn3)c2=O)cc1 0, Cc1ccc2c(c1)N(CC(=O)N(Cc1ccccn1)Cc1ccco1)C(=O)C(C(C)C)O2 (configuration not stated) -0.5, S=C(Nc1ccc(Cl)cc1Cl)Nc1ccccc1Oc1ccccc1 0, O=C(O)c1cccc(Nc2nc(N3CCOCC3)nc(N3CCOCC3)n2)c1 0, CCCOc1cccc(OCCSc2nc(C)cc(=O)[nH]2)c1 0, O=C(CSCC(=O)N1CCCCC1)Nc1nc(-c2ccc(Cl)s2)cs1 0, CCCCn1c(SCC(=O)/C(C#N)=C(\C)N)nc2ccccc2c1=O 0.5, CCN(C(=O)CN1CCN(c2ccccc2O)CC1)c1c(N)n(Cc2ccccc2)c(=O)[nH]c1=O 0, CCN(CC)CCn1c(NC(=O)c2ccc(Cl)cc2)nc2ccccc21 0, CCC1CCCCN1C(=O)CSc1nnc(-c2ccco2)o1 (configuration not stated) 0, CC1CCN(c2ccccc2NC(=S)NC(=O)c2cccs2)CC1 0, CCN(CC)c1ccc2c(c1)OC(N)=C(C#N)C2c1cccnc1 (configuration not stated) 3, CC(=O)Nc1ccc(C(=O)CSc2nc3ccc(C)cc3[nH]2)cc1 0, O=C(COc1ccc(Cl)cc1Cl)NC(=S)N1CCCc2ccccc21 0, COC(=O)C(CC(C)C)NC(=O)c1ccc([N+](=O)[O-])c(C)c1 (configuration not stated) 0, COc1ccc(/C=C2\C(=O)NC(=S)N2C(=O)c2ccc(F)cc2)cc1 0, CNC(=O)c1ccc2nc(NC(C)=O)sc2c1 -0.5, COc1ccc(N(CC(=O)NC2CCCC2)C(=O)Cn2nnc(-c3ccc(C)cc3)n2)cc1 0, CCn1c(NC(=S)Nc2ccccc2)nc2ccccc21 0, FC(F)(F)c1cccc(N2CCN(C(=S)NC3CCCCC3)CC2)c1 0, Cc1ccc(OC(=S)Nc2ccccc2)c(C)c1 0, Clc1ccc(Cl)c(OCc2cc(-c3ccccc3Cl)on2)c1 0, Cn1cccc1/C=N/n1c(-c2ccc(C(C)(C)C)cc2)n[nH]c1=S 0, CCOC(=O)N/N=C/c1c(C)nn(-c2ccccc2Cl)c1Cl 0, Cc1conc1NC(c1cccs1)c1ccc2cccnc2c1O (configuration not stated) 0, COc1cccc(NC(=O)COc2ccc(C)cc2)c1 0, CC(NC(=O)C1CC=CCC1C(=O)O)C1CC2CCC1C2 (configuration not stated) 0, C/C(=N\NC(=S)NCCc1ccccc1)c1cccs1 3, C=CCn1c(=O)c2c(C)c(C)sc2n2c(Nc3ccc(OC)cc3)nnc12 -0.5, CCn1c(O)c(N=NC(=O)CNc2cccc(C)c2)c2ccccc21 0, O=c1sc(N2CCN(c3ccccc3F)CC2)nc2ccsc12 0, O=C(CCCCn1c(=O)c2ccccc2n(CC(=O)NC2CCCC2)c1=O)NCc1ccco1 0, S=c1[nH]nc(COc2ccccc2)n1C1CCCCC1 0, COC(=O)c1c(NS(=O)(=O)c2ccc(C)cc2)sc2c1CCC(C)C2 (configuration not stated) 0, Clc1ccc(CSc2ncn(-c3ccccc3)n2)cc1 0, CCCCn1c(SCC(=O)NCc2ccco2)nc2ccccc2c1=O 0.5, O=C(O)c1oc2ccccc2c1CSc1ccccn1 0, Cc1cccn2c(=O)c3cc(C#N)c(=NC(=O)c4cccnc4)n(CC4CCCO4)c3nc12 (configuration not stated) 3, Cc1cccc(NC(=S)NC(=O)c2cc(-c3ccccc3)nc3ccccc23)c1 0, CC(C)(C)C1CCc2[nH]nc(C(=O)O)c2C1 (configuration not stated) 0.5, Cc1cccc(S(=O)(=O)NC(Cc2c[nH]c3ccccc23)C(=O)O)c1 (configuration not stated) 0, CN(CC(=O)Nn1cnnc1)S(=O)(=O)c1ccc(Br)cc1 0, Cc1cccc(OCC(=O)NC(=S)Nc2ccccc2N2CCOCC2)c1 0, Cc1ccc(-n2c(CSc3nc(C)cc(C)n3)nnc2SCC(=O)NCc2ccco2)cc1 0, Cc1cccc(NC(=S)N2CCC(C(=O)c3ccc(F)cc3)CC2)c1C 0, CC(Sc1nc2ccccc2c(=O)[nH]1)C(=O)O (configuration not stated) 0, CCN(CC)S(=O)(=O)c1csc(C(=O)NCc2ccccc2)c1 0, CC1CCN(c2ccccc2NC(=S)NC(=O)c2ccco2)CC1 0, O=C(NN=C1c2ccccc2-c2ccccc21)c1ccccc1Br 0, CCOC(=O)/C(C#N)=C/C1=C(N2CCCC2)CC(C)(C)OC1 0, O=C(Nc1ccc(CN2CCOCC2)cc1)c1cc2ccccn2n1 0, Cc1ccc2oc(-c3cccc(NC(=S)NC(=O)c4cccs4)c3)nc2c1 0, O=C(Nc1ccc(OCC(=O)N2CCC(Cc3ccccc3)CC2)cc1)c1ccco1 0, O=c1c2ccc(Cl)cc2[nH]c(=S)n1CCC1=CCCCC1 0, O=C(CSCCO)Nc1ccccc1 0

Manual score, active:
O=C(N/N=C/c1ccccn1)c1ccc(Br)cc1 1, Cc1ccc(-c2csc3ncnc(N4CCN(C(=O)c5ccccc5)CC4)c23)cc1 -1, O=C(COc1ccccc1Cl)NC(=S)N1CCc2ccccc21 1, COc1ccccc1-n1cnnc1SCC(=O)c1cc(C)n(Cc2cccs2)c1C -1, Cc1cc(C)nc(N(C#N)Cc2ccc(Br)cc2)n1 -1, Cc1ccccc1C(=O)NNC(=O)C(=O)Nc1cccc(Cl)c1C 1, S=C(Nc1ccc(Oc2ccccc2)cc1)NC1CCCC1 1, CCC(=O)N1CCN(c2ccccc2NC(=O)COc2cccc(C)c2)CC1 -1, Cc1onc(-c2ccccc2)c1C(=O)NC(=S)Nc1sc2c(c1C#N)CCCC2 1, Cc1csc(NC(=S)Nc2cccc(Cl)c2)n1 1, S=c1nc[nH]c2c1sc1nc(-c3ccccc3)c3c(c12)CCCC3 1, COC(=O)c1onc(C(=O)c2ccccc2)c1C(=O)OC -1, O=C(Nc1nnc(-c2ccc3c(c2)CCCC3)o1)C1COc2ccccc2O1 (configuration not stated) 1, O=C(/C=C/c1ccccc1)NC(NC(=S)Nc1cccc(Cl)c1)C(Cl)(Cl)Cl (configuration not stated) 1, COc1ccc(/C=C/C(=O)c2cc(Br)ccc(=O)c2O)cc1 1, CC1(C)CC(=O)C2=C(C1)N(c1ccccc1)C(N)=C(C#N)C2c1ccsc1 (configuration not stated) -1, O=C(NC(=S)N1CCc2ccccc21)c1ccccc1Br 1, CCOc1ccc(NC(=O)NC23CC4CC(CC(C4)C2)C3)cc1 1, CCOP(=O)(c1ccccc1)c1nc(-c2ccccc2C)oc1N1CCCCC1 (configuration not stated) -1, N=c1c2c(ncn1CCN1CCOCC1)Oc1ccc3ccccc3c1C2c1ccccc1 (configuration not stated) -1, COc1ccc2c(c1)Sc1ccccc1N2CCN(C)C -1, O=C(Nc1ccc2c(c1)OCCO2)NC12CC3CC(CC(C3)C1)C2 1, CCCCn1c(N)c(C(=S)NC(=O)CC(C)C)c(=O)n(C)c1=O 1, O=C(Nc1nnc(-c2cccs2)o1)c1cccc(Oc2ccccc2)c1 1, Fc1ccc(NC(=S)Nc2ccccc2OC(F)F)cc1Cl 1, c1ccc2c(c1)oc1c(N3CCN(Cc4ccc5c(c4)OCO5)CC3)ncnc12 -1, Fc1ccc(NC(=S)NCc2ccccc2Cl)cc1 1, CSc1cccc(NC(=O)COc2ccccc2)c1 1, Cc1ccc(NC(=O)COC(=O)/C=C/c2ccco2)cc1S(=O)(=O)N(C)C 1, C=CCNCc1cccn1-c1sc2c(c1C#N)CCCC2 -1, O=C(Nc1ccccc1)Nc1nccs1 1, CCc1ccc2c(c1)c(N=NC1=NC(=O)CS1)c(O)n2C 1, COc1ccc(Cn2c(=S)[nH]c3ccsc3c2=O)cc1 1, CC12CC3(C)CC(C)(C1)CC(C(=O)NC(=S)N1CCOCC1)(C2)C3 1, CC12CC3CC(C)(C1)CC(C(=O)NC(=S)N1CCCCC1)(C3)C2 1, Fc1ccc(NC(=S)N/N=C/c2ccc(F)c(F)c2)c(F)c1 1, O=C(Nc1nc(=O)c2ccccc2s1)c1ccc(Cl)cc1 1
